The values that follow come from PubChem BioAssay.

In experiment [1] the test system is Plasmodium falciparum Sir2 (PF13_0152, Sir2A). The experiment can be described thus: Plasmodium falciparum Sir2A binding compounds – biochemical, small-molecule microarray, 635 nm fluorescence, primary screen (AID 1098).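 Further: score merges spot fluorescence intensity with its signal-to-noise ratio.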 The following applies: fluorescence 635 nm, higher = more signal.
A short description of experiment [2]: probe aDKK1 binding to arrayed compounds – biochemical, biotinylated probe, 635/667 nm fluorescence, primary screen (AID 1099).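 Further: score merges 667nm spot fluorescence with signal to noise across triplicate slides.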 Particulars: small-molecule microarray, higher = more signal.
Experiment [3] can be described thus: probe aCHRDL2 binding to arrayed compounds – biochemical, biotinylated probe, 635/667 nm fluorescence, primary screen (AID 1100). Particulars: small-molecule microarray, higher = more signal.
Experiment [4] in a line: change in splice reporter luminescence, either direction, cell-based, HEK293, spliceosome inhibition project, primary screen (AID 1101).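 Further: HEK293 cells carrying a splicing-competent luciferase reporter gene; test concentration not given here.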 The following applies: HEK293 splicing luciferase reporter, 24 h, higher = more signal, called active from +8 up or from −8 down.
Experiment [5] addresses Fibroblast growth factor 10 (Homo sapiens) (UniProt O15520). The experiment can be described thus: compounds binding fibroblast growth factor 10 – biochemical, small-molecule microarray, 635 nm fluorescence, primary screen (AID 1102). Particulars: FGF10 binding, fluorescence 635 nm, higher = more signal.
In experiment [6] the test system is glycogen synthase kinase-3 (GSK3A per assay name; protocol says GSK3B). Nature of the experiment: compounds binding glycogen synthase kinase-3 – biochemical, small-molecule microarray, 635 nm fluorescence, GSK3A, primary screen (AID 1103). Further: the record names both GSK3A and GSK3B. Particulars: fluorescence 635 nm, higher = more signal.
The target in experiment [7] is Epidermal growth factor receptor (Homo sapiens) (UniProt P00533). The experiment can be described thus: compounds binding epidermal growth factor receptor – biochemical, small-molecule microarray, 635 nm fluorescence, primary screen (AID 1104).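 Further: score merges 667 nm emission intensity with spot signal to noise over triplicate slides.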 The following applies: EGFR binding, higher = more signal.
Chain of Epidermal growth factor receptor (Homo sapiens) (P00533 whole entry, looked up): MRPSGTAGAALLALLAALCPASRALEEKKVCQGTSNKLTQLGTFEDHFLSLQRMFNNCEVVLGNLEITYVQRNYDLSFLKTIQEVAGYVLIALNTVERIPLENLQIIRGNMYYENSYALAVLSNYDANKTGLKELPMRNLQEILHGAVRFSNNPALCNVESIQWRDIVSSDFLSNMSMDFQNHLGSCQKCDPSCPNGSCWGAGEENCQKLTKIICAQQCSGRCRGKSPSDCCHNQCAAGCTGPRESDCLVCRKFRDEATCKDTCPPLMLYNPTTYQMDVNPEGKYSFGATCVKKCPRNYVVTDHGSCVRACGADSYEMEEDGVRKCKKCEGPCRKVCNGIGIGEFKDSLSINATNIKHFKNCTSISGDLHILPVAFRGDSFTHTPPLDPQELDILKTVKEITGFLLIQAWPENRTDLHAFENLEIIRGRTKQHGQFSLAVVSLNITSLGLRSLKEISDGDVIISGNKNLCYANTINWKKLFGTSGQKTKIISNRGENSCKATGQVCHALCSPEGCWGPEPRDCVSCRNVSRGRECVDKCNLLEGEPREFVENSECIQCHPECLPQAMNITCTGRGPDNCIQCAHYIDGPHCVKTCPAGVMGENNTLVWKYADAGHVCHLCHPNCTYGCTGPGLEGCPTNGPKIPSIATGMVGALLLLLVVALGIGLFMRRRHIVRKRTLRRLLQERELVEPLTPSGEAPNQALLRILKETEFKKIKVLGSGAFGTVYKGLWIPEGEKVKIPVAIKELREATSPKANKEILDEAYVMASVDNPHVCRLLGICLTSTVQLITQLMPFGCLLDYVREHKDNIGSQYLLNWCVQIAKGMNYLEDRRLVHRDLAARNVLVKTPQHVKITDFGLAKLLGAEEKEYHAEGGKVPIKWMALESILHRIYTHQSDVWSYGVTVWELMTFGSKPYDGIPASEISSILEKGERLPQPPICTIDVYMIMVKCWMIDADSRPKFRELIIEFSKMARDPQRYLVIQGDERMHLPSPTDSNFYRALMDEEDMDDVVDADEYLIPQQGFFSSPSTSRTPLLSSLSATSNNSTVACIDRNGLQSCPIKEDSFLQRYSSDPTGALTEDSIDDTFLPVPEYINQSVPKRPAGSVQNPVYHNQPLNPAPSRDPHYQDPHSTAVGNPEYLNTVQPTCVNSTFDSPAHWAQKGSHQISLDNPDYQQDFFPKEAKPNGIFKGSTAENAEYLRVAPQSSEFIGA
Experiment [8] concerns the target Follistatin-related protein 3 (Homo sapiens) (UniProt O95633). The experiment can be described thus: compounds binding follistatin-related protein 3 – biochemical, small-molecule microarray, 635 nm fluorescence, primary screen (AID 1105).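 Further: score merges emission near 667 nm and signal to noise per printed spot across three slides.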 Particulars: FSTL3 binding, higher = more signal.
Experiment [9] concerns the target Dickkopf-related protein 1 (Homo sapiens) (UniProt O94907). The experiment can be described thus: small molecules binding DKK1 protein – biochemical, small-molecule microarray, 635 nm fluorescence scan, primary screen (AID 1106).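 Further: score merges emission near 667 nm with signal to noise over three replicate slides.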 The following applies: higher = more signal.
Experiment [10] concerns Inhibin beta A chain (activin A). The experiment can be described thus: small molecules binding activin A – biochemical, small-molecule microarray, 635 nm fluorescence scan, primary screen (AID 1107).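 Further: mouse activin A protein probed at 4.33 µg/mL on printed slides; score merges bound-protein fluorescence near 667 nm with spot signal-to-noise.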 Particulars: INHBA, higher = more signal.
In experiment [11] the test system is Human papillomavirus type 1a protein E7 (residues 44-93). The experiment can be described thus: small molecules binding HPV E7 44-93 – biochemical, small-molecule microarray, residues 44-93, 635 nm fluorescence, primary screen (AID 1108).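 Further: E7 fragment applied at 1 µg/mL in TBST for 1 h at 4 C; score combines spot fluorescence with its signal to noise ratio.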 Particulars: fluorescence 635 nm, higher = more signal.
A short description of experiment [12]: hepatitis C replication reporter changes, two-sided – Huh7 cells, luciferase reporter, HCV replication inhibitor project, primary screen (AID 1109).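 Further: huh7 hepatoma cells harbouring a luciferase neomycin HCV replicon reporter; luciferase luminescence as measure of HCV replicon replication; test concentration not given here.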 Particulars: Huh7 HCV replicon luciferase reporter, 48 h; higher = more signal. In general terms: Reporter assays use an easily measured gene product as a stand-in for the process of interest.
The target in experiment [13] is Left-right determination factor 2 (Homo sapiens) (UniProt O00292). The experiment can be described thus: small molecules binding LEFTY2 protein – biochemical, small-molecule microarray, 635 nm fluorescence scan, primary screen (AID 1110). Particulars: higher = more signal.
Chain of Left-right determination factor 2 (Homo sapiens) (O00292 whole entry, looked up): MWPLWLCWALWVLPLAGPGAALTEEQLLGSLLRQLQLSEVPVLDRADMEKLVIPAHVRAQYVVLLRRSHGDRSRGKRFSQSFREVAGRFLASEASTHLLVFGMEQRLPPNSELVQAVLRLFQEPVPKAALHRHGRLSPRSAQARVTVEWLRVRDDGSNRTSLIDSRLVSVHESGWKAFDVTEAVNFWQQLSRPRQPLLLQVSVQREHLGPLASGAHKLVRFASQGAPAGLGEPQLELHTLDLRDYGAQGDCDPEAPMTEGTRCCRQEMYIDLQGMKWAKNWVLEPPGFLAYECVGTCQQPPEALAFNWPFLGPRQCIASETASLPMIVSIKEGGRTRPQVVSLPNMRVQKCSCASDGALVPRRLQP
For experiment [14], the target named is Calmodulin-1 (Homo sapiens) (UniProt P0DP23). Nature of the experiment: small molecules binding calmodulin-1 with EGTA – biochemical, small-molecule microarray, Cy5-labelled CALM1, profiling panel (AID 1111).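 Further: labelled calmodulin applied in Tris saline Tween buffer holding calcium plus EGTA and DTT.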 Particulars: Cy5-CALM1 binding fluorescence, higher = more signal.
Experiment [15] has the same target. The experiment can be described thus: small molecules binding Ca-loaded calmodulin-1 – biochemical, small-molecule microarray, Cy5-labelled CALM1, plus calcium, artefact control for SMM control-protein annotation, profiling panel (AID 1112).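 Further: score merges spot fluorescence with signal to noise from triplicate slides.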 Particulars: Cy5-CALM1 binding fluorescence, higher = more signal.
Experiment [16] is described as follows: probe aWnt5a binding to arrayed compounds – biochemical, biotinylated probe, 635/667 nm fluorescence, primary screen (AID 1113).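 Further: score merges 667 nm fluorescence intensity with signal-to-noise per printed feature.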 The following applies: small-molecule microarray, higher = more signal.
Experiment [17] can be described thus: probe aShh binding to arrayed compounds – biochemical, biotinylated probe, 635/667 nm fluorescence, primary screen (AID 1114).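 Further: probe is biotin-labelled aShh protein from a stem cell growth factor screen; measures binding of labelled protein to compounds printed on the slide; score merges feature fluorescence at 667 nm with signal-to-noise.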 Particulars: small-molecule microarray, higher = more signal.
A short description of experiment [18]: probe aNog binding to arrayed compounds – biochemical, biotinylated probe, 635/667 nm fluorescence, primary screen (AID 1115).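 Further: probe is biotinylated aNog protein used at 0.15 µg/mL for 1 h at 4 C; z-score combines 667 nm fluorescence of each spot with its signal to noise.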 Particulars: small-molecule microarray, higher = more signal.
The target of experiment [19] is Torsin-1A-interacting protein 1 (Homo sapiens) (UniProt Q5JTV8). The experiment can be described thus: compound microarray binding of lysate hLAP1 – cell lysate, small-molecule microarray, COS7 lysate, 635/667 nm fluorescence, primary screen (AID 1116). The following applies: 635 nm fluorescence, higher = more signal.
Chain of Torsin-1A-interacting protein 1 (Homo sapiens) (Q5JTV8 whole entry, looked up): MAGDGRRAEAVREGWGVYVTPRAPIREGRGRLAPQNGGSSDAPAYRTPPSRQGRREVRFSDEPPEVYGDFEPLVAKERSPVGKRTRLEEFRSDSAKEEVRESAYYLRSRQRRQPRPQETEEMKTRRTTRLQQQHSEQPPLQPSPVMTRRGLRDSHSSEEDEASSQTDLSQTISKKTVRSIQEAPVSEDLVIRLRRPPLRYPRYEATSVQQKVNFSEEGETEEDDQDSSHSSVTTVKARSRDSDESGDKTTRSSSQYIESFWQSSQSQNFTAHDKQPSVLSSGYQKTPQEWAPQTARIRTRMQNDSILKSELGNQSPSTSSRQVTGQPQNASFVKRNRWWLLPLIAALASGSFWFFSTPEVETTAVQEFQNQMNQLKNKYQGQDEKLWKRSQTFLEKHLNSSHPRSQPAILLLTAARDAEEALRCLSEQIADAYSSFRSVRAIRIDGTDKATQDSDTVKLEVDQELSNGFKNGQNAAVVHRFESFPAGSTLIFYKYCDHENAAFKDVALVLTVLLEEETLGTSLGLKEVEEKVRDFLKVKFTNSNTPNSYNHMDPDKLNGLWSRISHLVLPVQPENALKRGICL
Experiment [20] deals with Alpha-bungarotoxin (Bungarus multicinctus) (UniProt P60615). Nature of the experiment: compounds binding labelled alpha-BTX control protein – biochemical, small-molecule microarray, Alexa647 label, 635/667 nm fluorescence, artefact control for SMM control protein annotation, profiling panel (AID 1117). Particulars: alpha-BTX-A647 binding fluorescence, higher = more signal.
Chain of Alpha-bungarotoxin (Bungarus multicinctus) (P60615 whole entry, looked up): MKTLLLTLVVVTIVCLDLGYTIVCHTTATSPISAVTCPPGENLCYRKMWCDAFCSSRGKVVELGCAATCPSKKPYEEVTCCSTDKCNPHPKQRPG

Calls of active or inactive are those of the source.

Chain of Follistatin-related protein 3 (Homo sapiens) (O95633 whole entry, looked up): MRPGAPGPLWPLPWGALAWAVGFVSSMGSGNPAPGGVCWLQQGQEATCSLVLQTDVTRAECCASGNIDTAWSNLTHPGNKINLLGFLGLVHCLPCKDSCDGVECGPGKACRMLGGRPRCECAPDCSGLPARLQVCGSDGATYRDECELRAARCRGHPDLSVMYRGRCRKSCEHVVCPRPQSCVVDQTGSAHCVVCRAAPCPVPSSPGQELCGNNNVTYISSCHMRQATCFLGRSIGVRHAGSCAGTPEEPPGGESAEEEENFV
Chain of Dickkopf-related protein 1 (Homo sapiens) (O94907 whole entry, looked up): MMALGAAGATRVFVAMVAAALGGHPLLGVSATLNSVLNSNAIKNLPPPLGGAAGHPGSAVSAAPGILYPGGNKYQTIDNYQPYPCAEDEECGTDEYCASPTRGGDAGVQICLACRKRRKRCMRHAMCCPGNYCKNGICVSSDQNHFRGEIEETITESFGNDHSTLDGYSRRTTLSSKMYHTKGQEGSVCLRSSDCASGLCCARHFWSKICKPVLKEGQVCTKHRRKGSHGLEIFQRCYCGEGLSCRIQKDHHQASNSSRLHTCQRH
Chain of Fibroblast growth factor 10 (Homo sapiens) (O15520 whole entry, looked up): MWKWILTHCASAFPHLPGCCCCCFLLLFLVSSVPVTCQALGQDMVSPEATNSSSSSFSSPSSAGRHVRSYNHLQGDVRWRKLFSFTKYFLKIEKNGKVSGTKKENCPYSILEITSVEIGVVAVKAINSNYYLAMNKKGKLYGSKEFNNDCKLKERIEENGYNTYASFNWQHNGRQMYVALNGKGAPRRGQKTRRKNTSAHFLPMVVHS

Consider `COCCOC(=O)N1C(=O)[C@@]2(c3cc(C#Cc4ccc(OC)cc4)ccc31)[C@H](C(=O)N1CCN(c3ncccn3)CC1)[C@H]1C(=O)O[C@H](c3ccccc3)[C@H](c3ccccc3)N1[C@@H]2c1ccc(OCCO)cc1`, for which the composite z-score in experiment [1] was determined as 0.593; in experiment [2] it was 0.61; in [3] it was 0.628; in experiment [5], 0.968; in experiment [6] it was 0.043; in experiment [7] it was 0.624. For the same compound, the composite z-score in [8] amounted to 1.11; in experiment [9] it was 1.19; in [10], 1.03; in [11] it was 1.4; in experiment [13] it was 0.64; in [14] it was 0.766. In addition, the composite z-score was 0.397 in experiment [15]; 0.101 in experiment [16]; -0.229 in experiment [17]; 1.26 in [18]; -0.109 in [19]; 0.598 in experiment [20]. Moreover, the z-score in experiment [4] is 0.688 (inactive); in experiment [12], -1.56.
As to `CCN1C(=O)[C@H]2[C@H]3[C@H](O)[C@H](O)CC(=NOCc4ccccc4)[C@H]3CC[C@H]2C1=O`, the composite z-score in experiment [1] was 0.18; in experiment [2] it was -0.237; in experiment [3], -0.278; in experiment [5] it was 0.47; in experiment [6], 0.0166; in experiment [7], 0.0741. Moreover, the composite z-score in experiment [8] is -0.257; in experiment [9], 0.132; in [10], -0.114; in [11], -0.0677; in [13], 0.387; in [14], -0.253. The composite z-score in [15] was -0.787; in experiment [16], -0.139; in [17] it was -0.214; in experiment [18], 0.128; in experiment [19], 0.151; in experiment [20], 0.437. Besides, the z-score in experiment [4] is 0.462 (inactive); in [12] it was 0.396.
Take `CC(C)=CCCC(C)=CCON=C1[C@H]2CCn3c(=O)n(C)c(=O)n3[C@H]2[C@H](O)[C@@H]2O[C@H]12`: the composite z-score is 0.819 in experiment [1]; -0.317 in experiment [2]; -0.378 in experiment [3]; 0.868 in [5]; 1.26 in experiment [6]; 0.779 in experiment [7]. Further, the composite z-score in [8] is 1.05; in experiment [9], 0.921; in experiment [10], 0.832; in [11], 1.32; in experiment [13], 0.692; in [14], -0.257. The composite z-score in [15] was -0.845; in [16], 0.188; in [17], 0.131; in experiment [18] it was -0.0146; in experiment [19], 1.2; in experiment [20], -0.0134. Further, the z-score is 0.709 (inactive) in [4] and -0.621 in experiment [12].
Regarding `CO[C@H]1COC(=O)[C@@H]2CCCN2C(=O)CC=C[C@@H](C)[C@H](OC)COC(=O)CC=C[C@@H]1C`, the composite z-score in [1] is 0.401; in experiment [2], -0.569; in experiment [3], -1.28; in [5], 1.09; in [6], 1.06; in experiment [7] it was 1.64. Besides, the composite z-score in experiment [8] was 1.47; in experiment [9], 1.63; in [10], 1.5; in experiment [11], 0.589; in [13], 1.47; in [14], -2.29. In addition, the composite z-score in experiment [15] was -2.06; in experiment [16] it was -0.117; in [17] it was -0.0904; in experiment [18] it was -0.156; in experiment [19] it was -0.298; in [20], -0.394. For the same compound, the z-score in experiment [4] is -0.555 (inactive); in experiment [12], 1.34.
Take `CCOC(=O)[C@H](Cc1ccccc1)NC(=O)CCC1CC(OC(=O)NCc2ccc3c(c2)OCO3)CC2(CCCC(COC(=O)NCC(c3ccccc3)c3ccccc3)O2)O1` (stereo not given in full): the composite z-score was 1.06 in [1]; -0.0362 in [2]; -0.481 in experiment [3]; 0.525 in [5]; 1.23 in experiment [6]; 0.251 in experiment [7]. In addition, the composite z-score was 0.929 in experiment [8]; 0.377 in experiment [9]; -0.0374 in experiment [10]; 1.39 in experiment [11]; 0.45 in experiment [13]; -0.198 in experiment [14]. For the same compound, the composite z-score is -0.0205 in [15]; -0.175 in experiment [16]; 0.0723 in [17]; -0.233 in [18]; 0.313 in experiment [19]; 0.363 in [20]. For the same compound, the z-score in experiment [4] is -1.45 (inactive); in [12] it was 0.529.
